SMILES strings stand for the structures. Records with an inconclusive call do not appear. Activity calls are given as the source filed them. Rule for the calls: active = hit-call score of the fitted dose curve at least 0.9, where 1 is the maximum; inconclusive = response in the unintended direction; inactive = score below 0.9.

The target in one assay is Cellular tumor antigen p53 (Homo sapiens) (UniProt P04637). Description: TOX21_p53_BLA_p3_ratio: Tox21 HCT-116 p53 Agonism Beta-lactamase Assay, Ratio, Phase 3 (AID 2283596). In outline: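 Cells were seeded at 4000/well, rested 5 h at 37C, then dosed with DMSO compound solutions (217-fold dilution) for 16 h. CCF4-AM substrate was loaded for 2 h at room temperature, and the 460/530 nm emission ratio was fitted for gain of signal versus DMSO.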
Sequence of Cellular tumor antigen p53 (Homo sapiens) (P04637 whole entry, looked up): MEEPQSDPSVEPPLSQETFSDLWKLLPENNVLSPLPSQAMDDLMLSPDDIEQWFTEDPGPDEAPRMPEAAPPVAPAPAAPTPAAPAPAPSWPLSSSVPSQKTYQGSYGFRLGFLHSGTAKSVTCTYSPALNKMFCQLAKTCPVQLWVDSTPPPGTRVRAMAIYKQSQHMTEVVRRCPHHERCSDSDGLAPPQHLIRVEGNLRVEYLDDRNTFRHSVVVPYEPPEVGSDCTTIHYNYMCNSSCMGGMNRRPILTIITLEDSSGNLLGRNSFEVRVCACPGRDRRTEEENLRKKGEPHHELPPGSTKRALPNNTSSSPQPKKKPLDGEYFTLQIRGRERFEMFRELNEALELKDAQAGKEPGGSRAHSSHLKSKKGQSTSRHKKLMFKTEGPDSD
Take `CC1CCCC1`: the outcome was inactive.

With `C[C@H](N)[C@H](O)c1ccc(O)c(O)c1`, the result was inactive.

In the case of `CCN(CC)C(=O)N[C@@H]1C=C2c3cccc4[nH]cc(c34)C[C@@H]2N(C)C1`, the result was inactive.

For the compound `CN[C@@H](C)[C@H](O)c1ccccc1`, the result was inactive.

Regarding `C[C@]12CC[C@H]3[C@@H](CCC4=CC(=O)CC[C@@H]43)[C@@H]1CC[C@@H]2OC(=O)CCc1ccccc1`, the outcome was inactive.

As to `NC(=S)c1c(Cl)cccc1Cl`, the outcome was inactive.

Regarding `O=c1[nH]c2ccccc2n1CCCN1CCC(n2c(=O)[nH]c3cc(Cl)ccc32)CC1`, the result was inactive.

Take `C[N+]1(C)[C@@H]2CC[C@H]1CC(OC(=O)C(CO)c1ccccc1)C2` (stereo not given in full): the outcome was inactive.

With `CCC(C)Br` (stereo not given), the result was inactive.

For the compound `CCCCCCCCCC(=O)O[C@H]1CC[C@H]2[C@@H]3CCC4=CC(=O)CC[C@@H]4[C@H]3CC[C@]12C`, the outcome was inactive.

As for `O=NN(CCO)CCO`, the result was inactive.

With `O=[N+]([O-])c1ccc([As](=O)(O)O)cc1`, the outcome was inactive.

As for `CCNCC(O)c1cccc(O)c1` (stereo not given), the outcome was inactive.

As to `CCOC(=O)c1cncn1C(C)c1ccccc1` (stereo not given), the outcome was inactive.

For the compound `OC(c1ccccc1)(c1ccccc1)C1CCNCC1`, the outcome was inactive.

Take `C[C@H]1CNCCc2ccc(Cl)cc21`: the result was inactive.

Take `COc1ccc2c3c1O[C@H]1[C@H](O)CC[C@H]4[C@@H](C2)N(C)CC[C@@]341`: the outcome was inactive.

On to `NCCc1ccc(O)cc1`, for which the outcome was inactive.

On to `COP(N)(=S)Oc1ccccc1C(=O)OC(C)C` (stereo not given), for which the result was inactive.

Test system in a further assay: not listed separately
Description: TOX21_p53_BLA_p4_viability: Viability Assessment in the Tox21 HCT-116 p53 Agonism Beta-lactamase Assay, Phase 4 (AID 2283597).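 Note: hits lower the luminescence signal meaning cytotoxicity.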 In a few lines: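 4000 HCT116 cells per well; 5 h attachment; compounds from DMSO, 217-fold dilution; 16 h at 37C. Then CCF4-AM, 2 h RT, followed by CellTiter-Glo, 30 min RT, luminescence. Decrease = cytotoxicity.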
With `CCc1cc(OC)c(C[C@H](C)N)cc1OC`, the result was inactive.

Take `CCCBr`: the outcome was inactive.

For `O=C=NC1CCCCC1`, the call was inactive.

Take `CCN[C@@H](C)Cc1ccccc1`: the compound was called inactive.

For the compound `NC(=S)c1c(Cl)cccc1Cl`, the outcome was inactive.

As to `CCCCCBr`, the compound was called inactive.

In the case of `C[C@@H]1[C@H]2Cc3ccc(O)cc3[C@]1(C)CCN2C`, the compound was called inactive.

In the case of `CCC(C)Br` (stereo not given), the result was inactive.

As to `O=NN(CCO)CCO`, the call was inactive.

With `CC(C)(CCl)C(=O)Cl`, the call was inactive.

Consider `O=[N+]([O-])c1ccc([As](=O)(O)O)cc1`, for which the outcome was inactive.

For `N#CCCl`, the call was inactive.

Regarding `C[N+]1(CCF)[C@@H]2CC[C@H]1CC(OC(=O)C(O)(c1ccccc1)c1ccccc1)C2` (stereo not given in full), the outcome was inactive.

With `CCN(CC)CCN1C(=O)CN=C(c2ccccc2F)c2cc(Cl)ccc21`, the outcome was inactive.

For `NC(=O)C(Cl)Cl`, the compound was called inactive.

On to `C[C@H]1CNCCc2ccc(Cl)cc21`, for which the compound was called inactive.

Take `COc1ccc2c3c1O[C@H]1[C@H](O)CC[C@H]4[C@@H](C2)N(C)CC[C@@]341`: the outcome was inactive.

Turning to `COc1cc(CC(C)N)cc(OC)c1OC` (stereo not given), the compound was called inactive.

In the case of `CC(C)NC(C)Cc1ccc(I)cc1` (stereo not given), the compound was called inactive.

Regarding `N#CCCC#N`, the compound was called inactive.

In the case of `CC(=O)[C@@]1(O)CC[C@H]2[C@@H]3CCC4=CC(=O)CC[C@]4(C)C3(F)[C@@H](O)C[C@@]21C` (stereo not given in full), the compound was called inactive.

The values are drawn from PubChem BioAssay (EPA / NIEHS).
